Epigenetic mod = epigenetic GFP locus derepression in mouse cells; mouse C127i GFP locus derepression, cytometry, 30 h; Potency, µM (highest dose often 46.1 µM), for inactives: at the highest dose GFP derepression (activation); 0.09% of 68,000 active; AID 597; also: % of control where 0% means no effect
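Locus derepression in mouse mammary C127i cells whose integrated CMV-GFP reporter is normally silent; GFP expression after 30 h compound treatment was quantified by counting fluorescent cells.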
ERK AVP block = blocks ERK signaling stimulated by vasopressin; HEK293-V1b, vasopressin-stimulated pERK AlphaScreen; Potency, µM (titrated, usually from 57.5 µM), inactives show at the highest dose activity, negative = inhibition, most hits filed as inhibitors; 0.99% of 72,000 active; AID 995; also: potency is read from the fitted curve at half-maximal effect; % is scaled to controls: 0 for no effect and ±100 for the full control effect; nearly all actives have a fitted effect of over 55% in size
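qHTS, compounds titrated on V1b-expressing HEK293 cells. Preincubation 30 min at 37C, vasopressin 25 nM for 5 min, lysis 10 min, bead incubation 5 hr at room temperature.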
Imprint erasure = induces erasure of genomic imprints in mouse ES cells; mouse ES Peg3-LacZ reporter, beta-gal luminescence, 40 h; Potency, µM (titrated, usually from 60.7 µM), inactives show at the highest dose activity change, positive = activation, actives largely listed as activators; 0.02% of 110,000 active; AID 1948; also: potency is read from the fitted curve at half-maximal effect
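Readout: BetaGlo luminescence (5 min, room temp) for LacZ from the normally silent maternal Peg3 allele in female Peg3LacZ-Neo ES cells. Cells 300/well, 40 h, 37C, 5% CO2. Data normalized per plate to negative controls.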
UbGFP stabilizer = proteasome inhibitors stabilizing ubiquitin-GFP reporter; Potency, µM (highest dose often 45.9 µM), for inactives: at the top dose activation (GFP accumulation), usual class: activators; Ubiquitin-GFP reporter cells, proteasome inhibition, GFP fluorescence; response scale: untreated = 0%, 10 µM MG-132 = 100%; 67,000 tested, under 10 active; active = well fitted activation curve with a large enough effect, not every such curve was filed as active; inconclusive = small, poorly fitted or top-dose-only effect, or another doubt; inactive = no such curve, though single readings can be large or run the other way; also: potency is read from the fitted curve at half-maximal effect
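Proteasome blockade was scored as a rise in GFP-expressing U2OS cells carrying a ubiquitin(G76V)-GFP construct, imaged after 4 hr compound treatment at 37 °C across a 46 uM–2.9 nM series.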
HBB splicing = modulators of hemoglobin beta chain splicing; HBB splicing reporter cell assay, activation; EGFP reporter with mutant IVS2-654 intron; response scale: normalised to 500 nM splice-correcting PNA; Potency, µM (top dose mostly 46.1 µM), for inactives: at the top dose activation, most hits filed as activators; 0.06% of 65,000 active; also: potency is read from the fitted curve at half-maximal effect; 0% is about no effect
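Compounds were applied for 2 days to HeLa EGFP-654 cells, 500/well in Optimem with 2% FCS. The reporter's EGFP is disrupted by mis-splicing of beta-globin intron IVS2-654. Readout: summed well GFP fluorescence from 488 nm laser scanning; reference was 500 nM antisense […] 654 PNA.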
* = called active by the depositor; [ ] = another dose, or the depositor's remark. Many of the other results were omitted from the sample, so hits are more common in it than they were. Unless noted, calls follow the shape of the dose curve; as a rule, active = well fitted curve in the direction sought with a large enough effect; inconclusive = small, poorly fitted or top-dose-only effect, or another doubt; inactive = no such curve, though single readings can be large; an effect the other way counts as inactive or inconclusive.

`NS(=O)(=O)c1ccc(N=Nc2ccc[nH]c2=O)cc1` gave Epigenetic mod -2%[9.22 µM], ERK AVP block 0%[11.5 µM], Imprint erasure -9%[10.9 µM], UbGFP stabilizer 4%[9.17 µM] and HBB splicing 3%[9.22 µM].
Cc1nc2ncnn2c(N2CCC(C(=O)NC3CCCC3)CC2)c1Cc1ccccc1 was read as Epigenetic mod 1%, ERK AVP block 19% and UbGFP stabilizer 4%.
Screening CN(C)S(=O)(=O)c1ccc2c(c1)c(=O)c(C(=O)NCCCN1CCCCCC1)cn2C returned Epigenetic mod -3%, ERK AVP block 16µM*, Imprint erasure -6%, UbGFP stabilizer 0% and HBB splicing 1%.
CC(=O)N1CCc2c(sc3c2c(=O)n(-c2ccccc2Cl)c(=O)n3Cc2cccc(C)c2)C1 was read as Imprint erasure 16%[10.9 µM].
CC(C)(C)Cn1nc(-c2ccc(Cl)cc2)c2c(N)ncnc21 was read as Epigenetic mod 1%, ERK AVP block 16µM*, Imprint erasure -9% and UbGFP stabilizer 5%.
`Cc1cc(OCCCCCNCCO)cc(C)c1Cl` gave Epigenetic mod 0%, ERK AVP block 40µM*, Imprint erasure -30%, UbGFP stabilizer 24%[9.17 µM] and HBB splicing 1%[0.0738 µM].
`COc1ccc(NC(=O)Nc2ccc3c(c2)N(C)C(=O)CS3)cc1OC` gave Epigenetic mod 0%, ERK AVP block 25µM*, Imprint erasure -3%, UbGFP stabilizer 12% and HBB splicing 0%.
Screening COc1ccccc1C(=O)Nc1cc(Cl)ccc1O returned Epigenetic mod -3%[20.6 µM].
Cc1ccccc1NC(=O)c1ccc(Cl)c(S(=O)(=O)N2CCCCCC2)c1 was read as Imprint erasure -19%[10.9 µM].
For N#Cc1c(/N=C/c2cccs2)sc2c1CCCCC2 the results were Epigenetic mod 4%, ERK AVP block 16µM*, Imprint erasure -56%, UbGFP stabilizer 1% and HBB splicing 2%[57.5 µM].
Screening CC1CCCCN1c1nc(-c2ccncc2)nc2ccccc12 (centres undefined) returned Epigenetic mod 3%, ERK AVP block 32µM*, Imprint erasure -17%, UbGFP stabilizer 2% and HBB splicing 2%[1.84 µM].
Screening Cc1cc(Cl)ccc1NC(=O)C1CCCN1S(=O)(=O)c1ccc2c(c1)CCCC(=O)N2 (centres undefined) returned Imprint erasure 5%[10.9 µM].
For CCN(CC)S(=O)(=O)c1cc(C(=O)OCC(=O)c2ccc3c(c2)NC(=O)CO3)ccc1F the results were Epigenetic mod -1%, ERK AVP block 32µM*, Imprint erasure -6%, UbGFP stabilizer -5% and HBB splicing 0%[57.5 µM].
`CCOc1ccccc1C(=O)Nc1cc(Cl)ccc1O` gave Epigenetic mod 1%, ERK AVP block 10µM*, Imprint erasure -33%, UbGFP stabilizer -2% and HBB splicing -1%.
Screening Cc1cccc(-c2nnn3c2nc(NCCC(C)C)c2ccccc23)c1 returned Imprint erasure 15%[10.9 µM].
`CC1(C)CC(NC(=O)c2coc(=O)c(Br)c2)CC(C)(C)N1` gave Epigenetic mod 0%, ERK AVP block 20µM*, Imprint erasure -21% and HBB splicing 1%[0.369 µM].
Screening OCc1nc2ccccc2n1CC(O)Cn1ccc2ccccc21 (centres undefined) returned Epigenetic mod 1%, ERK AVP block 16µM*, Imprint erasure -8%, UbGFP stabilizer -4% and HBB splicing -2%.
Screening COc1ccc(OC)c(NC(=O)c2cc(-c3cc(Cl)ccc3O)n[nH]2)c1 returned Epigenetic mod 0%, ERK AVP block 25µM*, Imprint erasure -26%, UbGFP stabilizer 8% and HBB splicing 2%.
Screening CCCCCCCC(=O)O[C@H](CC(=O)O)C[N+](C)(C)C returned Epigenetic mod -2%, ERK AVP block 12%, Imprint erasure 9% and UbGFP stabilizer 1%.
N#Cc1ccc(NC(=O)c2cc3cc4c5c(c3oc2=N)CCCN5CCC4)cc1 was read as Epigenetic mod 10µM*, ERK AVP block 22%, Imprint erasure -3%, UbGFP stabilizer 15% and HBB splicing 0%.
O=C(Nc1cccnc1)c1ccc(Cl)c(S(=O)(=O)N2CCCCCC2)c1 was read as Epigenetic mod 1%, ERK AVP block 20µM*, Imprint erasure -21%, UbGFP stabilizer 0% and HBB splicing -1%.
CCN(CC)c1ccc2c(Cl)c(Br)c(=O)oc2c1 was read as Epigenetic mod 10µM*, ERK AVP block 5% and UbGFP stabilizer inconclusive.
`Cc1nc(CNS(=O)(=O)c2cc(C)c(C)cc2C)cs1` gave Epigenetic mod -2%, ERK AVP block -9%, Imprint erasure -9%, UbGFP stabilizer -1% and HBB splicing 0%.
For CN(C)c1nc(SCC#N)nc(N(C)C)n1 the results were Epigenetic mod -1%, ERK AVP block -20%, Imprint erasure 2%, UbGFP stabilizer 4% and HBB splicing -2%.
Cc1cccc2sc(NC(=O)Cn3cccc3)nc12 was read as Epigenetic mod 2%, ERK AVP block 25µM*, Imprint erasure -8%, UbGFP stabilizer 3% and HBB splicing -1%.
For COc1ccccc1N1CCN(C(=O)CCc2ccc(S(=O)(=O)NCC(C)C)cc2)CC1 the results were Epigenetic mod 0%, ERK AVP block 25µM*, Imprint erasure -15%, UbGFP stabilizer 4% and HBB splicing -1%.
Screening CCCCOC(=O)c1ccc(NC2=NS(=O)(=O)c3ccccc32)cc1 returned Imprint erasure -5%[10.9 µM].
Screening Cc1ccccc1N1C(=O)c2cccc3c(N(C)CCO)ccc(c23)C1=O returned Epigenetic mod -2%, ERK AVP block 1%, Imprint erasure -8%, UbGFP stabilizer 12% and HBB splicing 20µM*.
`O=C(Nc1ccc2oc(-c3ccccc3F)nc2c1)c1ccc2c(c1)OCCO2` gave Epigenetic mod -4%, ERK AVP block 10µM*, Imprint erasure -24%, UbGFP stabilizer -1% and HBB splicing 0%.
`CN1CCN(c2ncnc3ccc(-c4cccc(NS(C)(=O)=O)c4)cc23)CC1` gave Epigenetic mod 2%[9.22 µM], ERK AVP block 3.2µM*, Imprint erasure -10%, UbGFP stabilizer -7% and HBB splicing 2%.

High-throughput results deposited in PubChem BioAssay by National Center for Advancing Translational Sciences (NCATS).
